From PubChem BioAssay come the findings set out here.

A short description of assay [1]: differential killing of epithelial or mesenchymal cells, primary screen, imaging, PC-3E GFP, TEM4-18 mCherry, co-culture (AID 1345086).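 On all read-outs here: cells exposed to compound for 72 h before imaging.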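 On red/green cell ratio (normalised): normalised mesenchymal count divided by normalised epithelial count so high means epithelial killing.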 The following applies: imaging cell counts, at 1 µM; for red/green cell ratio (normalised): actives lie on both sides, counts scaled to control wells, 1 = unselective.
Assay [2] can be described thus: suppressors of polyQ aggregation in yeast, 75Q-TubU reporter (AID 1593). The following applies: Yeast 75Q polyglutamine aggregation reporter.
The nature of assay [3]: rescue of polyQ-huntingtin neuronal dysfunction in worms, whole organism, C. elegans mechanosensory neurons, N-terminal huntingtin (AID 1599). The conditions noted are these: touch response, stronger effect = higher value.
Assay [4] can be described thus: inhibitors of mitochondrial cytochrome c release, biochemical, purified mitochondria (AID 1603).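 Further: mouse liver mitochondria challenged with calcium chloride; signal normalized to the plate average as 100%.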 The conditions noted are these: stronger effect = lower value.
The nature of assay [5]: inhibitors of polyQ protein aggregation (AID 1604). The conditions noted are these: polyglutamine-induced protein aggregation inhibition assay; stronger effect = higher value; tested at 2.5 µM.
The nature of assay [6]: enhancers of glutamate uptake in motor neurons, MN-1 cell line (AID 1612).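 Further: tested at 1 µM final; 0% = mean of DMSO vehicle wells on each plate; positive means more glutamate uptake than control and negative means less.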 The conditions noted are these: MN-1 motor neuron cells, stronger effect = higher value.
Assay [7] is described as follows: suppressors of polyglutamine aggregation in yeast, 75Q-TubH (AID 1616). The following applies: S. cerevisiae 75Q-TubH polyglutamine aggregation suppression; stronger effect = higher value.
Assay [8] is described as follows: circadian clock period modulators, cell-based, LOPAC library, luminescence reporter (AID 2774; call rule not given here;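 further: values are relative to mean of DMSO wells on each plate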). The conditions noted are these: circadian reporter cells, at 7 µM, actives lie on both sides.
Assay [9] in a line: Cy5 fluorescence quenching or enhancement artefacts, artefact control for HCV NS3 helicase inhibitor project, biochemical, LOPAC1280 (AID 687037; call rule not given here). The following applies: Cy5-DNA-NS3h complex fluorescence interference counterscreen. A general note: Counterscreens check selectivity or assay interference.
Assay [10] has as its system Aerobactin synthetase IucA (Klebsiella pneumoniae). The assay can be described thus: IucA aerobactin synthetase inhibitors, biochemical, Tocris library, absorbance (AID 1345561; call rule not given here;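 further: 100% = enzyme without compound and 0% = no enzyme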). The following applies: purified IucA enzyme assay, absorbance (OD) read-out; stronger effect = lower value;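 tested at 8 µM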.
Assay [11] can be described thus: sensitizers of A549 cells to miR-34 induction, primary screen, imaging, A549 dox-inducible miR-34, nuclei and caspase counts (AID 1347080;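 active means compounds whose cell count with miR-34 switched on is under 0.7 times the count with it off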). The conditions noted are these: A549 miR-34 inducible, Hoechst nuclei count, 48 h.
The nature of assay [12]: inhibitors of Cryptococcus chitosan production, flow cytometry, Cibacron Brilliant Red staining (AID 1347148; call rule not given here;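 further: compound exposure lasted three days at 37 degrees C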). The following applies: Cryptococcus neoformans chitosan, stronger effect = lower value; at 10 µM unless noted. In general terms: In flow cytometry, cells or beads pass a laser one at a time.
Assay [13] concerns Hepatitis C virus NS3 helicase. The assay can be described thus: HCV NS3 helicase inhibitors, primary screen, biochemical, fluorescence polarization, LOPAC1280 library (AID 687035; in the data active means inhibition above about 37%). The conditions noted are these: Purified HCV NS3 helicase, Cy5-dT15 ssDNA binding fluorescence polarization; stronger effect = higher value; concentration not given here. In general terms: In fluorescence polarisation assays a small probe gives low polarisation when free and higher when bound to something large.

The nature of assay [14]: viability rescue of complex I mutant cybrids, primary screen, cell-based, galactose medium, ATP luminescence (AID 1645843;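 active means z-score of at least 1.8 in each of two replicates, scored against plate mean and spread of sample wells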;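 further: positive z means more ATP and so rescue of galactose-driven cybrid death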). The following applies: complex I mutant cybrid cells, 72 h, stronger effect = higher value.
Assay [15] deals with Mitogen-activated protein kinase 7 (Homo sapiens) (UniProt Q13164). The assay can be described thus: ERK5 transactivation activators in reporter cells, primary screen, cell-based, HTS (AID 1508626;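 active means luciferase signal above three times the same-plate solvent-only control wells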;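 further: luciferase driven by Gal4-ERK5 fusion binding five Gal4 sites before minimal TATA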). The conditions noted are these: HeLa Gal4-ERK5 transactivation, 18 h, at 5 µM, stronger effect = higher value.
Where [16] appears, read: measured here: epithelial PC-3E GFP cell survival.
The mark [17] stands for this setting: measured here: mesenchymal TEM4-18 mCherry cell survival.
Setting [18] is: stronger effect = lower value, cell number ratio, induced over uninduced.
The mark [19] stands for this setting: measured here: relative caspase fold change +Dox/-Dox.
[20] abbreviates: measured here: total cells with miR-34 induction, stronger effect = lower value.
The mark [21] stands for this setting: measured here: total cells without miR-34 induction.

By remaining activity is commonly meant the signal under treatment as a percentage of the control signal. By inhibition is commonly meant the change of the read-out against control, counted positive when it falls.

“And” between values parts separate entries of the source, which are not always exact repeats. Equal values may be shown once. For some of these results: Measured potencies and affinities stand elsewhere. A structure can be active in one record and inactive in another. The source made the active and inactive calls.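 How the source made its calls, unless noted: active means compounds killing one labelled cell type while sparing the other, by normalised counts and ratio limits, not self-fluorescent; inactive means the rest.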

Mitogen-activated protein kinase 7 (Homo sapiens), sequence (Q13164 whole entry, looked up, the tested form may be a part): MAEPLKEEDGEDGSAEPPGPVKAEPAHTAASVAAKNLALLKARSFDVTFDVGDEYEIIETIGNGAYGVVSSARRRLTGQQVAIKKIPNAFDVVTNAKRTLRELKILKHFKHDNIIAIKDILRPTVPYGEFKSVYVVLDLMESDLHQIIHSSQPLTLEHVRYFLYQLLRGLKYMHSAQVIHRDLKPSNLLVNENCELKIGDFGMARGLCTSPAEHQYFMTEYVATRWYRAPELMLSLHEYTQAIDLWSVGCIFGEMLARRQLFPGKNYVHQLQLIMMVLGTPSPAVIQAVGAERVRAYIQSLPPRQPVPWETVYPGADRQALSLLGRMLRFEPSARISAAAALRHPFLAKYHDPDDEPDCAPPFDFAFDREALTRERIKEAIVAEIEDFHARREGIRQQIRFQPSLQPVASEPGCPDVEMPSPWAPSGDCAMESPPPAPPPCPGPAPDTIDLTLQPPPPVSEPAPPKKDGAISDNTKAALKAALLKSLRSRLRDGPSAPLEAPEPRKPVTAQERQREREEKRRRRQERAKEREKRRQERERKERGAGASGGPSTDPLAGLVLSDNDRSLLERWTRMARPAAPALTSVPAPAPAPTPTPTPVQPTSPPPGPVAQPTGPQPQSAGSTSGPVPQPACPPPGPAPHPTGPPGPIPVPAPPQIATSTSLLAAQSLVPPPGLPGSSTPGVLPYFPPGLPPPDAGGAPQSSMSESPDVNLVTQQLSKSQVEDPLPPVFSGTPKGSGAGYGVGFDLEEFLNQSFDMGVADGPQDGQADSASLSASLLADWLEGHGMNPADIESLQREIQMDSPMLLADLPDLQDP

For the compound `C[C@@H]1C[C@@H](O)[C@@H](O)CO1`, the red/green cell ratio (normalised) in assay [1] was 1.05 (inactive). In addition, the normalised cell number in assay [1] (setting [16]) was 0.91; in assay [1] (setting [17]) it was 0.96.

Consider `O=C(O)C1CCN(C(=O)OCc2ccccc2)CC1`, for which the red/green cell ratio (normalised) in assay [1] was 1.04 (inactive). The normalised cell number amounted to 0.9 in assay [1] (setting [16]) and 0.94 in assay [1] (setting [17]).

`C[C@H](Oc1ccc(Oc2ccc3ncc(Cl)nc3c2)cc1)C(=O)O`: the red/green cell ratio (normalised) in [1] is 0.92 (inactive). Also, the results for the normalised cell number in assay [1] (setting [16]) and in assay [1] (setting [17]) were 1.29 and 1.18, respectively.

Regarding `C=C(C)[C@@H]1CC[C@]2(C)CC[C@]3(C)[C@@H](CCC4[C@@]5(C)CC[C@H](O)C(C)(C)C5CC[C@]43C)C12` (stereo not given in full), in assay [1], the red/green cell ratio (normalised) was 1.12 (inactive). The normalised cell number in assay [1] (setting [16]) turned out to be 0.95; in [1] (setting [17]), 1.07.

For `COC(=O)/C=C/C(C)=C/C=C/C(C)=C/C=C/C=C(C)/C=C/C=C(C)/C=C/C(=O)O`, the red/green cell ratio (normalised) in [1] is 0.81 (inactive). In addition, the normalised cell number in assay [1] (setting [16]) worked out at 1.29; in [1] (setting [17]) it was 1.05.

As for `O=C(O)[C@@H](S)[C@@H](S)C(=O)O`, the red/green cell ratio (normalised) in assay [1] is 1.16 (inactive). For the same compound, the normalised cell number amounted to 0.95 in assay [1] (setting [16]) and 1.1 in assay [1] (setting [17]).

On to `CN(C(=O)OCc1ccccc1)C1C(O[C@@H]2OC(COS(=O)(=O)O)C(NC(=O)OCc3ccccc3)[C@H](OS(=O)(=O)O)[C@H]2OS(=O)(=O)O)OC2C[C@@H](NC(=O)OCc3ccccc3)[C@@H](OC3C(NC(=O)OCc4ccccc4)C[C@@H](NC(=O)OCc4ccccc4)[C@H](OS(=O)(=O)O)[C@H]3OS(=O)(=O)O)OC2C1OS(=O)(=O)O` (stereo not given in full), for which, in assay [1], the red/green cell ratio (normalised) is 0.95 (inactive). Further, the normalised cell number in [1] (setting [16]) amounted to 1.05; in assay [1] (setting [17]) it was 1.

Turning to `OCc1cc(Br)ccc1Cl`, in assay [1], the red/green cell ratio (normalised) was 1.07 (inactive). The normalised cell number in assay [1] (setting [16]) came to 1.07; in assay [1] (setting [17]) it was 1.14.

`OCCN1C[C@H](O)[C@@H](O)C(O)C1CO` (stereo not given in full): in [1], the red/green cell ratio (normalised) was 1.19 (inactive). In addition, the normalised cell number in assay [1] (setting [16]) turned out to be 1.01; in [1] (setting [17]), 1.21.

Take `COc1cc(OC)c2c(O)c(C(C)=O)c(C)cc2c1`: in assay [1], the red/green cell ratio (normalised) is 1.01 (inactive). The normalised cell number in assay [1] (setting [16]) was 1.08; in [1] (setting [17]), 1.09.

In [2], `C/C=C/CC(C)C(O)C1C(=O)NC(CC)C(=O)N(C)CC(=O)N(C)C(CC(C)C)C(=O)NC(C(C)C)C(=O)N(C)C(CC(C)C)C(=O)NC(C)C(=O)NC(C)C(=O)N(C)C(CC(C)C)C(=O)N(C)C(CC(C)C)C(=O)N(C)C(C(C)C)C(=O)N1C` (stereo not given) returned a score of 1.51. This compound gave a rescue above control in assay [3] of 1.62. Moreover, the cytochrome c release ratio in assay [4] amounted to 0.93. For the same compound, the inhibition of aggregation in assay [5] was determined as 77.8%. Moreover, the glutamate uptake change in [6] is -28.6%. For the same compound, the aggregation suppression score in assay [7] was determined as 1.73. Besides, the period change in [8] was -0.005 h (inactive). Moreover, in assay [9], the fluorescence ratio (interference) was 0.9 (inactive). The red/green cell ratio (normalised) in [1] was 0.77 (inactive). For the same compound, the normalised cell number in [1] (setting [16]) amounted to 0.27; in [1] (setting [17]), 0.21. Moreover, the remaining activity in [10] was 111% (inactive). Also, the fold change was 1.04 (inactive) and 1.06 (inactive) and 0.898 (inactive) in assay [11] (setting [18]); 1.1 and 0.674 and 2.07 in [11] (setting [19]). In [12], the fold fluorescence is 18.1 [at 41.6 µM] (inactive).

With `O=C(O)C(O)[C@H](O)[C@H](O)[C@H](O)[C@H](O)CO` (stereo not given in full), the red/green cell ratio (normalised) in assay [1] is 1.28 (inactive). For the same compound, the normalised cell number in [1] (setting [16]) worked out at 1.07; in assay [1] (setting [17]) it was 1.37.

As to `O=C(O)c1ccccc1Nc1cccc(OCc2ccc3ccccc3n2)c1`, the period change in [8] was -0.125 h (inactive). Besides, the inhibition in [13] was 0% (inactive). Besides, the fluorescence ratio (interference) in [9] was 1 (inactive). Moreover, the red/green cell ratio (normalised) in [1] is 0.86 (inactive). The normalised cell number stood at 1.35 in assay [1] (setting [16]) and 1.16 in [1] (setting [17]). The remaining activity in assay [10] was 112% (inactive). Moreover, the fold change in assay [11] (setting [18]) was 0.992 (inactive) and 0.929 (inactive); in assay [11] (setting [19]), 0.944 and 0.452. For the same compound, the cell count in assay [11] (setting [20]) was 9820 and 8230; in assay [11] (setting [21]), 9900 and 8860. The z-score in [14] is 2.17 (active) and -0.695 (inactive).

For `CC(=O)N[C@@H]1[C@@H](OC(C)C(=O)O)[C@H](O)[C@@H](CO)O[C@H]1O` (stereo not given in full), in assay [1], the red/green cell ratio (normalised) is 0.95 (inactive). The normalised cell number in [1] (setting [16]) was determined as 1.06; in [1] (setting [17]), 1.

Take `CC[C@H](CCC(C)[C@H]1CCC2C3CCC4C[C@@H](O)CC[C@]4(C)C3CC[C@@]21C)C(C)C` (stereo not given in full): in assay [1], the red/green cell ratio (normalised) is 1.11 (inactive). The figures for the normalised cell number in [1] (setting [16]) and in assay [1] (setting [17]) were 0.91 and 1.01, respectively.

Turning to `C=C1C(=O)O[C@@H]2C(=O)O[C@@H](CCCCCCCC)[C@H]12`, in assay [1], the red/green cell ratio (normalised) was 0.86 (inactive). In addition, the normalised cell number in assay [1] (setting [16]) came out at 1.04; in assay [1] (setting [17]), 0.89.

For `CC[C@@H](C)CC(=O)N1C(=S)O[C@@H]2Cc3ccccc3[C@@H]21`, the red/green cell ratio (normalised) in assay [1] is 0.94 (inactive). Further, the normalised cell number in assay [1] (setting [16]) turned out to be 1.12; in assay [1] (setting [17]), 1.05.

In the case of `CC1CC2OC2/C=C/C(O)CC(=O)O1` (stereo not given), the red/green cell ratio (normalised) in assay [1] is 0.97 (inactive). In addition, the results for the normalised cell number in assay [1] (setting [16]) and in assay [1] (setting [17]) were 1.06 and 1.02, respectively.

For the compound `O[C@@H]1[C@H](O)CO[C@H]1O`, in assay [1], the red/green cell ratio (normalised) was 0.77 (inactive). For the same compound, the normalised cell number in assay [1] (setting [16]) amounted to 1.11; in assay [1] (setting [17]), 0.86.

On to `CC(=O)O[C@H]1CC[C@@]2(C)C(CC[C@]3(C)C2CC=C2C4CC(C)(C)CC[C@]4(C)CC[C@]23C)C1(C)C` (stereo not given in full), for which the red/green cell ratio (normalised) in [1] was 1.1 (inactive). Moreover, the normalised cell number in assay [1] (setting [16]) turned out to be 1.04; in assay [1] (setting [17]) it was 1.15.

As to `Cc1cc2c(CO)cc(O)cc2o1`, the red/green cell ratio (normalised) in [1] was 1 (inactive). The normalised cell number in [1] (setting [16]) and in [1] (setting [17]) was 0.92 each time.

As to `NCCOB(c1ccccc1)c1ccccc1`, in [1], the red/green cell ratio (normalised) is 1.1 (inactive). In addition, the values for the normalised cell number in assay [1] (setting [16]) and in [1] (setting [17]) were 0.8 and 0.89, respectively. The remaining activity in assay [10] is 110% (inactive). Also, the fold change in assay [11] (setting [18]) is 0.925 (inactive); in [11] (setting [19]), 0.886. For the same compound, the cell count was found to be 8820 in assay [11] (setting [20]) and 9540 in assay [11] (setting [21]). For the same compound, the luciferase signal in [15] is 120 AU (inactive). Besides, in assay [14], the z-score was 1.9 (inactive).

Turning to `O=c1c(O)c(-c2ccc(O)c(O)c2)oc2c(O[C@@H]3O[C@H](CO)[C@H](O)[C@@H](O)[C@H]3O)c(O)cc(O)c12`, in assay [1], the red/green cell ratio (normalised) was 0.95 (inactive). The normalised cell number was 1.06 in assay [1] (setting [16]) and 1.01 in assay [1] (setting [17]).

For the compound `C[C@@H](Oc1ccc(Oc2ccc3ncc(Cl)nc3c2)cc1)C(=O)O`, the red/green cell ratio (normalised) in assay [1] was 0.86 (inactive). Further, the normalised cell number in assay [1] (setting [16]) was found to be 1.19; in [1] (setting [17]), 1.03.
